GLP1R ag = activates the human GLP-1 receptor | AID 624172 | Potency, µM (doses to about 45.6 µM), hits mostly activators | HEK293 GLP-1R CRE-luciferase, luminescence, 4-6 h; cells express a hypersensitive GLP-1R form | 0.007% of 380,000 active
Target sequence (P43220 whole entry, looked up): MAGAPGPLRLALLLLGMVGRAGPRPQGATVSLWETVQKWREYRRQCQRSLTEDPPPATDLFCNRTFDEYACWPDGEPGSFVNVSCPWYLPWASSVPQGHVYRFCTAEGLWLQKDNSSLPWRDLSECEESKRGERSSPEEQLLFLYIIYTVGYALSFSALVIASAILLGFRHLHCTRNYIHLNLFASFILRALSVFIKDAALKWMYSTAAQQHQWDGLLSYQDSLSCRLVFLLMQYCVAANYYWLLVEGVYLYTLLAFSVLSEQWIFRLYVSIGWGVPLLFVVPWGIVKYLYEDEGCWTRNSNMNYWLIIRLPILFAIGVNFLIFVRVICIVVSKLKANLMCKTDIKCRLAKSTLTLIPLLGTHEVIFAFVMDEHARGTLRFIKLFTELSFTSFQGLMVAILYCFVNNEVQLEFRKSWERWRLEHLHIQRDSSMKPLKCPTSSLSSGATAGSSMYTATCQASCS
GLP-1R inv ag = GLP-1 receptor (human) inverse agonism. P43220. HEK293 GLP-1R CRE-luciferase, luminescence, 24 h; GLP-1R form is constitutively active. Potency, µM (highest dose often 38.3 µM), hits mostly inhibitors. 1.6% of 410,000 active; also: nearly all actives have a fitted effect of over 55% in size
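Cells are plated, allowed 12 hours at 37 deg C, then treated with compounds for 24 hr before luciferase detection reagent is added and luminescence is read after 12 min at room temperature. The HEK293 line carries constitutively active GLP-1R with a cAMP-responsive reporter.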
IDH1 R132H inh = blocks human mutant IDH1 R132H enzyme | Potency, µM (highest dose often 76.6 µM), most hits filed as inhibitors | AID 602179 | IDH1-R132H enzyme, NADPH consumption, diaphorase/resazurin fluorescence | 0.093% of 390,000 active; also: nearly all actives have a fitted effect of over 65% in size
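IDH1-R132H (0.5 ug/mL dispensed) in pH 7.5 Tris buffer was preincubated 30 min with compound, then given a substrate mix of 0.016 mM NADPH and 2 mM alpha-KG for 80 min at room temperature; remaining NADPH was read by diaphorase/resazurin fluorescence.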
PTHR1 agonist = PTHR1 (human) receptor agonism; Q03431; HEK293 GP2 PTHR1 cells, GloSensor cAMP luminescence, 1 h; Potency, µM (titrated, usually from 115 µM), most hits filed as activators; 0.075% of 410,000 active; also: nearly all actives have a fitted effect of over 55% in size
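HEK-293-derived GP2 cells expressing PTHR1 and a GloSensor cAMP reporter, 3,000/well, plated overnight, given luciferin plus IBMX (each 0.5 mM as added) for 1 h at 37 °C, then compound for 1 h at 37 °C. Luminescence was read after 15 min at room temperature.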
LDHA block = LDHA (human) enzyme inhibition | purified LDHA, NADH/diaphorase-resazurin fluorescence; stronger effect = lower value | 0.15% of 480,000 active | AID 1347041 | activity change, % (values are at about 110 or 230 µM); in the data active = activity change below about -30%; inconclusive = mostly about -25% to -30%
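Human LDH5 (2 nM) was incubated with 0.06 mM NADH and 0.2 mM pyruvate for 5 min at room temperature in Tris pH 7.4. Remaining NADH was coupled through diaphorase/resazurin, and resorufin fluorescence was read at 0 and 20 min.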
GLP1R cytotox = cytotoxicity counter-screen for GLP-1 receptor inverse agonists; HEK293 cAMP-luciferase reporter cells, luminescence, 24 h; Potency, µM (series often up to 38.3 µM), actives largely listed as inhibitors; 0.13% of 410,000 active;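 also: loss of luciferase light is scored as toxicity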
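1536-well qHTS counterscreen of the MLSMR; 200 cells/uL, 12 h pre-incubation, 23 nL cpd, 24 h at 37 deg C 5% CO2, luciferase detection reagent, 12 min RT, luminescence. Inhibition = undesired.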
Numbers stand for hits. Compounds with a hit are over-represented: about 1.7% of the library has one in this group of screens. Unless noted, calls follow the shape of the dose curve; as a rule, active = well fitted curve in the direction sought with a large enough effect; inconclusive = small, poorly fitted or top-dose-only effect, or another doubt; inactive = no such curve, though single readings can be large; an effect the other way counts as inactive or inconclusive.

Results for CCc1ccccc1NC(=O)c1ccc2c(c1)NC(=O)CS2 ?
LDHA block: inactive

How did COc1ccccc1N1CCN(C(=O)c2ccc3c(c2)CCN3S(=O)(=O)c2ccccc2)CC1 do in these assays?
GLP1R ag: inactive; GLP-1R inv ag: 7.9µM; IDH1 R132H inh: inactive; PTHR1 agonist: inactive; LDHA block: inactive; GLP1R cytotox: inactive

Results for COc1cccc2cc(-c3cc(=O)oc4ccc(OS(=O)(=O)c5ccccc5)cc34)oc12 ?
LDHA block: inactive

What do the screens show for `COc1nc(-c2ccc(Cl)cc2)ccc1-c1noc(-c2ccco2)n1`?
GLP1R ag: inactive; GLP-1R inv ag: inactive; IDH1 R132H inh: inactive; PTHR1 agonist: inactive; LDHA block: -37; GLP1R cytotox: inactive

What do the screens show for `Cc1nnc(N/N=C/c2cc([N+](=O)[O-])c(N3CCC(C)CC3)cc2N2CCC(C)CC2)n1N`?
GLP1R ag: inactive; GLP-1R inv ag: inactive; IDH1 R132H inh: inactive; PTHR1 agonist: 28µM; LDHA block: inactive; GLP1R cytotox: inconclusive

What do the screens show for `Cn1cccc1/C=N\NC(=O)C1COc2ccc(C(C)(C)C)cc2O1` (stereo unspecified)?
GLP1R ag: inactive; GLP-1R inv ag: 10µM; IDH1 R132H inh: inactive; PTHR1 agonist: inactive; LDHA block: inactive; GLP1R cytotox: inactive

Results for CCOC(=O)c1cccc(NC(=S)NCc2ccc(C)cc2)c1 ?
GLP1R ag: inactive; GLP-1R inv ag: 7.9µM; IDH1 R132H inh: inactive; PTHR1 agonist: inactive; LDHA block: inactive; GLP1R cytotox: inactive

Results for O=[N+]([O-])c1cccc2nc(/C=C/c3cccc(O)c3)ccc12 ?
LDHA block: inactive

Results for O=C1c2ccccc2C(=Cc2ccsc2)c2ccccc21 ?
LDHA block: inactive

How did O=C(O)CN1C(=O)/C(=C\c2ccccc2OCc2ccc(F)cc2)SC1=S do in these assays?
GLP1R ag: inactive; GLP-1R inv ag: inconclusive; IDH1 R132H inh: inactive; PTHR1 agonist: inconclusive; LDHA block: inactive; GLP1R cytotox: inactive

What do the screens show for `CCOC(=O)N1CCN(Cc2nc(N)nc(Nc3ccc(OC)cc3)n2)CC1`?
GLP1R ag: inactive; GLP-1R inv ag: inactive; IDH1 R132H inh: inactive; PTHR1 agonist: inactive; LDHA block: inactive; GLP1R cytotox: inactive

How did Cc1ccc(C)c(-c2nn(CC(=O)Nc3ccccc3)c(=O)c3c2CCCC3)c1 do in these assays?
LDHA block: inactive

What do the screens show for `c1ccc(Nc2nc(NCc3ccco3)c3ccccc3n2)cc1`?
GLP1R ag: inactive; GLP-1R inv ag: 2.2µM; IDH1 R132H inh: inactive; PTHR1 agonist: inactive; LDHA block: inactive; GLP1R cytotox: inconclusive

What do the screens show for `O=C(/C=C/c1cccc([N+](=O)[O-])c1)NCCSCc1c(Cl)cccc1Cl`?
GLP1R ag: inactive; GLP-1R inv ag: inconclusive; IDH1 R132H inh: inactive; PTHR1 agonist: inactive; LDHA block: inactive; GLP1R cytotox: inactive

How did CCn1ncc(CN2CCC(C(=O)Nc3cccc(-c4cccc(F)c4)c3)CC2)c1C do in these assays?
GLP1R ag: inactive; GLP-1R inv ag: inactive; IDH1 R132H inh: inactive; PTHR1 agonist: inactive; LDHA block: inactive; GLP1R cytotox: inactive

How did Cc1ccc(-c2nc(CS(=O)CC(=O)NCCN3CCCC3)c(C)o2)cc1 (stereo unspecified) do in these assays?
GLP1R ag: inactive; GLP-1R inv ag: inactive; IDH1 R132H inh: inactive; PTHR1 agonist: inactive; LDHA block: inactive; GLP1R cytotox: inactive

Results for COc1ccc(CNc2ncnc3c2c(-c2ccccc2)cn3-c2ccccc2)cc1 ?
GLP-1R inv ag: 6.31µM; IDH1 R132H inh: inactive; PTHR1 agonist: inactive; LDHA block: inactive; GLP1R cytotox: inactive

Results for Nc1nccnc1C(=O)NCC1CC2c3ccccc3C1c1ccccc12 (stereo unspecified) ?
LDHA block: inactive

What do the screens show for `O=C(Nc1ccc(F)c(F)c1F)c1ccc2ccccc2n1`?
LDHA block: inactive

Results for COc1ccc2c(c1)CC/C2=N\OC(=O)c1ccccc1OC ?
GLP1R ag: inactive; GLP-1R inv ag: inactive; IDH1 R132H inh: inactive; PTHR1 agonist: inactive; LDHA block: inactive; GLP1R cytotox: 10µM

How did Cc1ccc(C)c(NC(=O)c2cc(-c3cc(C)oc3C)nc3onc(C)c23)c1 do in these assays?
LDHA block: inactive

How did COc1ccc2nc3c(cc2c1)c(NC(=O)c1cccs1)nn3CC(C)C do in these assays?
GLP1R ag: inactive; GLP-1R inv ag: 8.9µM; IDH1 R132H inh: inactive; PTHR1 agonist: inactive; LDHA block: inactive; GLP1R cytotox: inactive

How did CCCCCCCOC(=O)C[N+](C)(C)CCOC1CC2CCC1(C)C2(C)C (stereo unspecified) do in these assays?
GLP1R ag: inactive; GLP-1R inv ag: inconclusive; IDH1 R132H inh: inactive; PTHR1 agonist: inactive; LDHA block: inactive; GLP1R cytotox: 11µM

What do the screens show for `CC1CCc2nc(N)c(C#N)c(-c3cccnc3)c2C1` (stereo unspecified)?
GLP1R ag: inactive; GLP-1R inv ag: 0.891µM; IDH1 R132H inh: inactive; PTHR1 agonist: inactive; LDHA block: inactive; GLP1R cytotox: inactive

How did O=C(O)c1ccc(N/N=C/c2ccc(OC(=O)c3ccccc3Cl)cc2)cc1 do in these assays?
GLP1R ag: inactive; GLP-1R inv ag: 7.1µM; IDH1 R132H inh: inactive; PTHR1 agonist: inactive; LDHA block: inactive; GLP1R cytotox: inactive

How did CCOc1ccc(C(=O)NCC(=O)OCC(=O)Nc2ccc(C)c(S(=O)(=O)N(C)C)c2)cc1 do in these assays?
GLP1R ag: inactive; GLP-1R inv ag: inactive; IDH1 R132H inh: inactive; PTHR1 agonist: inactive; LDHA block: -31; GLP1R cytotox: inactive

Results for COc1ccc(OC)c(-c2nn(-c3ccccc3)cc2C(=O)N2CCc3ccccc3C2)c1 ?
GLP1R ag: inactive; GLP-1R inv ag: 12.6µM; IDH1 R132H inh: inactive; PTHR1 agonist: inactive; LDHA block: inactive; GLP1R cytotox: inactive

What do the screens show for `Cc1cc(C)c(C)c(S(=O)(=O)N2CCSCC2)c1C`?
GLP1R ag: inactive; GLP-1R inv ag: 10µM; IDH1 R132H inh: inactive; PTHR1 agonist: inactive; LDHA block: inactive; GLP1R cytotox: inactive

What do the screens show for `Cc1cccc(N2CCN(c3cc(C(=O)O)c4cc(NC(=O)C(C)(C)C)ccc4n3)CC2)c1`?
LDHA block: inactive
